Inhibition data for 58 compounds are collected here from ChEMBL document CHEMBL1157539, “Thousands of chemical starting points for antimalarial lead identification” (Nature, 2010).

Assay type in all cases: functional
Test [1] concerns Plasmodium falciparum. Kind of test: GSK_TCMDC: Inhibition of Plasmodium falciparum 3D7 in whole red blood cells, using parasite LDH activity as an index of growth. Test compounds present at 2uM.
Test [2] concerns Plasmodium falciparum. Kind of test: GSK_TCMDC: Inhibition of Plasmodium falciparum Dd2 in whole red blood cells, using parasite LDH activity as an index of growth. Test compounds present at 2uM.
For test [3], the system named is HepG2. Kind of test: GSK_TCMDC: Percent inhibition of human HepG2 cell line. Test compounds present at 10uM.

`Fc1ccc(-c2cc(NCCCn3ccnc3)nc(-c3cccnc3)n2)cc1`: the Inhibition came to 99% in test [1], 70% in test [2] and 11% in test [3].
`O=C(/C=C/c1ccc(Cl)c(Cl)c1)NCCCCCN1CCCC(CNC(=O)Nc2ccc(C(F)(F)F)cc2)C1` (centres undefined): the Inhibition in test [1] came to 100%; in test [2] it was 7%; in test [3] it was 27%.
Regarding `CC(C)c1ccc(NC(=O)c2ccc(C(=O)NC3CCN(CC4CCCCC4)C3)cc2)cc1.O=C(O)C(F)(F)F` (centres undefined), the Inhibition is given as 93% in test [1], 26% in test [2] and 35% in test [3].
With `Cc1ccc(O)cc1Nc1ccnc2ccc(-c3csc(CNCCN4CCOCC4)n3)cc12`, the Inhibition in test [1] was found to be 100%; in test [2], 97%; in test [3], 0%.
On to `CC(=O)N(C)C1CCN(Cc2cccc(-c3ccc(-c4nc5cc(F)ccc5[nH]4)cc3)c2)C1.O=C(O)C(F)(F)F` (centres undefined), for which the Inhibition in test [1] was found to be 92%; in test [2], 19%; in test [3], 24%.
In the case of `OC(CNCc1ccccc1OCc1ccccc1)c1cccc(I)c1` (centres undefined), the results for the Inhibition in test [1], in test [2] and in test [3] were 100%, 100% and 2%, respectively.
For `Cc1cc(N)cc2nc(-c3ccc(N)cc3)[nH]c12`, the results for the Inhibition in test [1], in test [2] and in test [3] were 96%, 75% and 0%, respectively.
For `N#Cc1ccc(-c2cnc3ccc(NCc4ccc(S(N)(=O)=O)cc4)nn23)cc1` the same measures were 98%, 100% and 7%.
Turning to `CCOc1cc(C(=O)Nc2ccccc2N2CCN(S(C)(=O)=O)CC2)cc(OCC)c1OCC`, the Inhibition in test [1] worked out at 91%; in test [2] it was 80%; in test [3], 0%.
Consider `O=C(/C=C/c1cccc(C(F)(F)F)c1)NCCCCCN1CCC(c2c[nH]c3ccccc23)CC1`, for which the Inhibition came to 90% in test [1], 14% in test [2] and 70% in test [3].
Taken in the same sequence, the figures for `CO/C(=C\C=C\c1cc2cc(Cl)c(Cl)cc2[nH]1)C(=O)NC1CCN(CCCc2ccccc2)CC1` were 93%, 75% and 59%.
With `COc1cc(-c2nc(-c3ccc([N+](=O)[O-])cc3)c(-c3ccccc3)[nH]2)cc(OC)c1O`, the Inhibition in test [1] came out at 98%; in test [2], 56%; in test [3], 7%.
On to `COc1ccccc1C1CCN(C2CCC(NC(=O)/C=C/c3ccc4c(c3)OC(F)(F)O4)CC2)CC1` (centres undefined), for which the Inhibition in test [1] was determined as 98%; in test [2], 31%; in test [3], 52%.
For the compound `CC(C)COc1ccc(Cl)cc1Cc1ccc(-c2nc3cc(CCN(C)C)ccc3[nH]2)o1.Cl`, the Inhibition turned out to be 92% in test [1], 7% in test [2] and 10% in test [3].
As to `CC1(CCc2ccccc2)N=C(N)N(Cc2ccccc2)C(=O)C1c1ccc(Cl)c(Cl)c1.O=C(O)C(F)(F)F` (centres undefined), the Inhibition in test [1] was 97%; in test [2], 96%; in test [3], 100%.
As for `CCCCCCCN(Cc1ccc(OC(C)(C)C(=O)OCC)cc1)C(=O)Nc1ccccc1OC(F)(F)F`, the Inhibition in test [1] is listed as 95%; in test [2] it was 68%; in test [3], 0%.
As to `C=CCOC(=O)N1CCC(CNCc2cccc(-c3ccc(-c4nc5cc(C(F)(F)F)ccc5[nH]4)cc3)c2)C1.O=C(O)C(F)(F)F` (centres undefined), the Inhibition turned out to be 100% in test [1], 96% in test [2] and 28% in test [3].
Take `CCNc1cc(C(=O)N[C@@H](Cc2ccccc2)[C@H](O)CNC(CC)c2cccc(Cl)c2)cc(N2CCCC2=O)c1.Cl` (some centres undefined): the Inhibition in test [1] is 97%; in test [2], 99%; in test [3] it was 12%.
Regarding `CC(=O)Nc1ccc(CN2CCC(NC(=O)c3ccc(-c4cccc(F)c4)s3)CC2)cc1.O=C(O)C(F)(F)F`, the Inhibition came out at 96% in test [1], 13% in test [2] and 6% in test [3].
Taken in the same sequence, the figures for `Cl.Oc1ccc2[nH]c(-c3cccs3)nc2c1CN1CCC(O)(c2ccccc2)CC1` were 93%, 69% and 10%.
On to `O=C(Nc1ccc(OC2CCN(Cc3ccco3)CC2)c(Cl)c1)c1ccc2ncccc2c1.O=C(O)C(F)(F)F`, for which the Inhibition in test [1] is 97%; in test [2], 40%; in test [3] it was 0%.
With `COc1ccc(-c2cccc(NC(=O)c3cccc(C#N)c3)c2)cc1CN(C)CCN(C)C.O=C(O)C(F)(F)F`, the Inhibition in test [1] is given as 99%; in test [2], 21%; in test [3] it was 0%.
For `CN(C)Cc1ccc(-c2ccc3c(Nc4ccc(Oc5ccccc5)cc4)ccnc3c2)o1`, the Inhibition in test [1] is 100%; in test [2], 100%; in test [3] it was 10%.
With `CC(C)Cn1c(Sc2ccc(C#N)c([N+](=O)[O-])c2)nnc1-c1cccs1`, the Inhibition in test [1] came out at 90%; in test [2] it was 32%; in test [3] it was 9%.
As for `C=CCOC1OC(COC(c2ccccc2)(c2ccccc2)c2ccccc2)C(OC(C)=O)C(OC(C)=O)C1NC(C)=O` (centres undefined), the Inhibition is reported as 93% in test [1], 66% in test [2] and 0% in test [3].
For `NCC1CCCN1Cc1ccc(-c2ccc(-c3nc4ccccc4[nH]3)s2)cc1.O=C(O)C(F)(F)F` (centres undefined), the Inhibition was 98% in test [1], 97% in test [2] and 17% in test [3].
Turning to `O=C(NCCc1cccc(Cl)c1Cl)c1cnc(N2CCN(c3ccncc3)CC2)c(Cl)c1.O=C(O)C(F)(F)F`, the Inhibition in test [1] stood at 100%; in test [2], 99%; in test [3] it was 47%.
On to `Cc1cc(N[C@@H](Cc2ccccc2)C(=O)NCc2cccs2)nc(Nc2ccccc2)n1.O=C(O)C(F)(F)F`, for which the Inhibition is recorded as 96% in test [1], 36% in test [2] and 3% in test [3].
With `CN1CCC(N(Cc2ccc(N3CCN(Cc4c[nH]c5ccc(Cl)cc45)CC3)nc2)C2CC2)CC1`, the Inhibition in test [1] was 100%; in test [2], 76%; in test [3] it was 96%.
For the compound `N#Cc1cccc(C(=O)Nc2ccc(-c3cccc(CN4CCC(O)CC4)c3)cc2)c1.O=C(O)C(F)(F)F`, the Inhibition in test [1] is 100%; in test [2], 68%; in test [3], 33%.
With `O=C(Nc1cc(F)cc(F)c1)N[C@H]1CCN(CCCCCNC(=O)C2CC2c2ccc(Cl)c(Cl)c2)C1` (some centres undefined), the values for the Inhibition in test [1], in test [2] and in test [3] were 88%, 0% and 24%, respectively.
For `Cc1[nH]c(C)c(-c2ccc(Nc3ccc(C(F)(F)F)cn3)cc2)c(=O)c1Br` the same measures were 99%, 98% and 30%.
Taken in the same sequence, the figures for `COC(=O)c1cccc(CNCc2cccc(-c3ccc(-c4nc5cccc(C)c5[nH]4)s3)c2)c1.O=C(O)C(F)(F)F` were 100%, 65% and 0%.
As to `Cc1ccc(-c2nc3ccccc3o2)cc1NCc1cc(Cc2ccccc2)ccc1O`, the Inhibition came out at 82% in test [1], 50% in test [2] and 45% in test [3].
Taken in the same sequence, the figures for `Cc1cc(C(=O)Nc2ccc3c(c2)CCN3C2CCN(Cc3ccc(O)cc3)C2)no1` (centres undefined) were 95%, 86% and 3%.
Regarding `COc1ccc2c(O)c(C3CCC(c4ccc(Cl)cc4)CC3)c(C)nc2c1` (centres undefined), the figures for the Inhibition in test [1], in test [2] and in test [3] were 97%, 84% and 2%, respectively.
As to `Cc1c(Cl)cccc1S(=O)(=O)Nc1ccc(CCN2CCC(N)CC2)cc1.Cl`, the Inhibition was 90% in test [1], 4% in test [2] and 23% in test [3].
For the compound `O=C(O)C(F)(F)F.c1cc(CNCCc2ccncc2)cc(-c2csc(-c3nc4ccccc4[nH]3)c2)c1`, the Inhibition worked out at 100% in test [1], 99% in test [2] and 16% in test [3].
With `CCOC(=O)N[C@@H]1CN[C@@H](C#Cc2cc3c(Nc4ccc(OCc5cccc(F)c5)c(Cl)c4)ncnc3s2)C1`, the Inhibition in test [1] was 86%; in test [2] it was 13%; in test [3], 8%.
In the case of `CCN(CC)CCN(Cc1ccc(-c2ccc(Br)cc2)cc1)C(=O)Cn1c(CCc2cccc(F)c2F)nc(=O)c2ccccc21.O=C(O)C(O)C(O)C(=O)O`, the Inhibition turned out to be 98% in test [1], 74% in test [2] and 37% in test [3].
Consider `Cc1cc(Nc2ncc(C#N)c(Nc3ccccc3C(N)=O)n2)ccc1N1CCN(C)CC1.Cl`, for which the Inhibition was found to be 94% in test [1], 94% in test [2] and 99% in test [3].
With `CCN1CCC(N(Cc2ccc(-c3ccc(C(F)(F)F)s3)cc2)C(=O)Cn2c(CCc3cccc(F)c3F)nc(=O)c3ccccc32)CC1.O=C(O)C(O)C(O)C(=O)O`, the Inhibition was 93% in test [1], 95% in test [2] and 47% in test [3].
Take `Cc1cc(N2CCCN(CC3CCCCC3)CC2)nc(Nc2ccc(Br)cc2)n1`: the Inhibition is 95% in test [1], 54% in test [2] and 24% in test [3].
For `COc1ccc2[nH]cc(C3CCN(CCCCNC(=O)c4ccc(NC(=O)c5ccc(Cl)cc5)cc4)CC3)c2c1`, the Inhibition in test [1] was determined as 98%; in test [2], 16%; in test [3] it was 17%.
`O=C(Nc1cccc(-c2nn3ccccc3c2-c2ccnc(Nc3ccc(-c4cc[nH]n4)cc3)n2)c1)c1c(F)cccc1F`: the Inhibition in test [1] is recorded as 98%; in test [2], 98%; in test [3] it was 68%.
Regarding `O=C(Nc1cccc(-c2ccc(-c3nc4cc(F)ccc4[nH]3)cc2)c1)Nc1ccc(F)c(F)c1F`, the Inhibition in test [1] is 98%; in test [2], 98%; in test [3], 53%.
Take `COc1ccc(O)c(Cc2cnc3nc(N)[nH]c(=O)c3c2C)c1.CS(=O)(=O)O`: the values for the Inhibition in test [1], in test [2] and in test [3] were 96%, 6% and 30%, respectively.
For `NC(=O)c1cccc(-n2ccc3cc(CNC4Cc5ccccc5C4)ccc32)c1.O=C(O)C(F)(F)F` the same measures were 88%, 7% and 17%.
Taken in the same sequence, the figures for `COc1cc2nc(Nc3ccc(C)cc3)nc(Nc3ccc(C)cc3)c2cc1OC.Cl` were 100%, 100% and 99%.
As for `CCCNCc1ccc(-c2ccc(CN(CCOC)C(=O)CC3CCCC3=O)cc2)nc1.O=C(O)C(F)(F)F` (centres undefined), the Inhibition worked out at 93% in test [1], 9% in test [2] and 5% in test [3].
For `COc1ccccc1C1CCN(C2CCC(NC(=O)/C=C/c3ccc(C(F)(F)F)cc3)CC2)CC1` (centres undefined) the same measures were 88%, 7% and 57%.
For `CS(=O)(=O)N1CC2(CCN(CCC(NC(=O)Nc3ccccc3)c3ccc(Cl)c(Cl)c3)CC2)c2ccccc21` (centres undefined) the same measures were 99%, 72% and 23%.
Consider `Cl.Oc1cc(-c2nc(-c3ccccc3)[nH]c2-c2ccncc2)ccc1Cl`, for which the Inhibition in test [1] is 96%; in test [2] it was 91%; in test [3], 64%.
For `Cl.Fc1ccc2ncc(Cl)c(CCN3CCC(NCc4cc5c(cn4)OCCO5)CC3)c2c1` the same measures were 93%, 20% and 24%.
Take `Cc1nc(-c2cccc(C(=O)NC3CCC(CCN4CCc5ccc(-c6cccnc6)cc5CC4)CC3)c2)no1.Cl` (centres undefined): the Inhibition in test [1] is recorded as 98%; in test [2] it was 4%; in test [3] it was 17%.
As to `Cc1nc(N)nc(N)c1OCCCCOc1ccccc1.Cl.O`, the Inhibition in test [1] is 94%; in test [2] it was 4%; in test [3] it was 62%.
For the compound `CCN(CC)CCNC(=O)c1ccc(NC(=O)c2ccc(-c3cc(NC(=O)CC4CCCC4)ccc3C)cc2)cc1`, the Inhibition was 99% in test [1], 95% in test [2] and 12% in test [3].
`CCc1cn2c3c(cc(C(=O)N[C@@H](Cc4ccccc4)[C@H](O)CNC4CCOCC4)cc13)N(CC(F)(F)F)S(=O)(=O)CC2.O=CO`: the Inhibition is reported as 98% in test [1], 98% in test [2] and 4% in test [3].
